In PubChem BioAssay AID588674 (Broad Institute, 2011):
The whole screen tested about 360,000 compounds, of which about 1,800 (0.5%) were called active.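 Rule for the calls: active = mean inhibition of at least 75% with every replicate also reaching 75%; inconclusive = mean inhibition at least 75% but some replicate below; inactive = mean inhibition below 75%.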 What follows is part of a selection rich in actives, with near analogues and random picks from the rest.

Assay: reduction of Shn3 3'UTR firefly luciferase signal, primary screen, Schnurri-3 inhibitor project, cell-based, Clone20 osteoblasts, set 2 (AID 588674);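 note: 0% = median of neutral control wells and 100% = pilot-screen positive control compound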
Details: Clone20 osteoblast Shn3 3'UTR firefly luciferase, 24 h; at 12.5 µM; hits give high values

inhibition, inactive:
C[C@H]1CN([C@@H](C)CO)C(=O)CCCn2cc(nn2)CO[C@@H]1CN(C)S(=O)(=O)c1cccs1 -17.2%
CCOC(=O)c1cc(-c2ccccc2C)n(Cc2cc(C)no2)n1 4.57%
C[C@H](NC(=O)CC[C@H]1O[C@@H](n2ccc(=O)[nH]c2=O)[C@H](O)[C@@H]1O)c1cccc2ccccc12 -13%
Cc1ccc(NC(=S)N2CCCC(c3ccccc3)=N2)cc1 20.9%
CC1=NNC(=O)C1CCC(=O)N/N=C\c1cccc(Cl)c1 (centres undefined) -5.12%
COc1ccccc1NC(=S)N1CCN(C(c2ccccc2)c2ccccc2)CC1 13.3%
COc1ccc(CC(N)c2csc(NC(=O)NC(c3ccccc3)c3ccccc3)n2)cc1 (centres undefined) 80.7%
CCOC(=O)C1=CCC(c2ccc(F)cc2)N(S(=O)(=O)c2ccc(C)cc2)C1 (centres undefined) 10.7%
C/C(=N\NC(=O)C1(C)CC1(Br)Br)c1ccc(C)cc1C (centres undefined) 8.35%
Cn1c(=O)c2c(SCC(=O)NCC3CCCO3)nc(CC(C)(C)C)nc2n(C)c1=O (centres undefined) -3.55%
COc1ccccc1NC(=O)CSc1nnc(Cc2cccn2C)n1-c1ccc(F)cc1 17%
COc1ccccc1C(=O)Nc1ccnn1C1CCN(C(=O)C(C)(C)C)CC1 -5.61%
Cc1noc(C)c1S(=O)(=O)N(C)C[C@H]1Oc2c(NC(=O)Nc3ccc4c(c3)OCO4)cccc2C(=O)N([C@H](C)CO)C[C@@H]1C 17.8%
Cc1occc(=O)c1OCc1ccc(F)cc1 -22.9%
CC(=O)Nc1cc(-c2cccc(CO)c2)cn2c(-c3cccc(C(F)(F)F)c3)cnc12 10.6%
O=C(CNCc1ccc(Cl)cc1)Nc1cccc(C(=O)O)c1 -8.08%
NC(c1ccccc1)c1csc(NC(=O)Nc2cccc(C(F)(F)F)c2)n1 (centres undefined) 23%
Cc1cc(=O)[nH]c(N/N=C/c2c(C)nn(-c3ccccc3Cl)c2Cl)n1 14.6%
COc1ccccc1OCCNc1cc(N2CCOCC2)ccc1[N+](=O)[O-] 40.1%
CC1=C(C(=O)N2CCOCC2)CC(CC(=O)NCc2ccco2)C(=O)N1Cc1ccc(F)cc1 (centres undefined) -16.3%
Cc1ccc(-n2c(SCC(=O)N/N=C/C=C/c3ccccc3[N+](=O)[O-])nc3ccccc3c2=O)cc1 1.32%
CCOc1c(Nc2cccc(Cl)c2)c(=O)c1=O -16.6%
Cc1nn(Cc2ccccc2Cl)c(C)c1NC(=O)Cn1nc([N+](=O)[O-])c(Cl)c1C 3.56%
COc1cc2c(cc1OC)C(=O)NCC(C)(C)O2 9.62%
NC(=O)C1CCN(C(=O)c2cc(S(=O)(=O)N3CCN(c4ccccc4)CC3)ccc2Cl)CC1 -11.1%
COCCNS(=O)(=O)c1cc(Br)ccc1OC -12.3%
O=C(O)CSc1nccn1-c1cccc(Cl)c1 -5.11%
COc1ccc(-c2csc3ncnc(N4CCN(S(=O)(=O)c5ccccc5C#N)CC4)c23)cc1 -3.1%
COc1ccc(CCNC(=O)CN(C)S(=O)(=O)c2ccc3nc(C)sc3c2)cc1OC -10.6%
Cc1cccc(N2CCN(C(=O)CCS(=O)(=O)c3ccc4c(c3)NC(=O)C(C)S4)CC2)c1C (centres undefined) 78.8%
CCOC(=O)c1c(C)[nH]c(C(=O)OCC(=O)c2ccc(OC)cc2OC)c1C -19.1%
Nc1nonc1-n1nnc(C(=O)N/N=C\c2ccncc2)c1CN1CCCCC1 10.4%
Cc1cccc(NC(=O)CCN2CC(C)CC(C)C2)c1 (centres undefined) 15.6%
O=C(Nc1ccc(Cl)c(C(F)(F)F)c1)C1Cc2c(-c3ccccc3Oc3ccccc3)ccnc2O1 (centres undefined) 17.7%
O=C(CCNS(=O)(=O)c1cccs1)N1CCN(c2ccc(F)cc2)CC1 -1.48%
CCCn1c(=S)[nH]c2ccc(C(F)(F)F)cc21 -4.29%
O=C(COC(=O)C1CC2CCCC(C1)C2=O)NC(=O)c1ccccc1 (centres undefined) 14.5%
COC(=O)Cc1ccc(OC2(C)CCN(Cc3ccc4c(c3)OCCO4)C2)cc1 (centres undefined) -22.2%
COC(=O)CC(CC(=O)OC)n1cccc1 -11.6%
CCc1ccc(N2CC(O)=C(c3nc4ccccc4c(=O)[nH]3)C2=N)cc1 -17%
Cc1ccc(C)c(NC(=O)CSc2nnc(Cc3cccn3C)n2-c2ccc(F)cc2)c1 7.47%
O=C1CSC(c2ccc(Cl)cc2)N1 (centres undefined) -10.9%
CCc1nnc(NC(=O)CCN(c2ccc(C)cc2)S(=O)(=O)c2ccccc2)s1 -20.5%
O=C(c1ccc(CS(=O)Cc2ccccc2Cl)o1)N1CCN(c2ccccc2)CC1 (centres undefined) -5.18%
O=C(N/N=C/c1ccccc1O)C1CCCC1 26.7%
Cc1cc(=O)oc2c3c(cc(OCC(=O)NCC(O)c4ccccc4)c12)OC(C)(C)CC3 (centres undefined) 0.998%
Cn1c2ccc(F)cc2c2nnc(NN)nc21 -1.82%
CC1(C)OC(=O)N2CCc3ccccc3C21C (centres undefined) -7.85%
COc1ccc(SCc2noc(C(=O)NCC3CCCO3)c2C(=O)O)cc1 (centres undefined) 5.13%
COc1ccc(C(=O)OCc2cc(=O)n3ccsc3n2)cc1F -7.31%
Cc1ccc(C)c(S(=O)(=O)N2CCN(CC(=O)Nc3ccc([N+](=O)[O-])cc3)CC2)c1 5.73%
O=C(Cc1ccccc1)NNC(=O)C1CCN(c2ncccn2)CC1 -8.28%
COc1cc(NC(=S)N2CCCC(C)C2)cc(OC)c1OC (centres undefined) -25.8%
Cc1cccc(N2CCN(C(c3ccccc3)c3nnnn3CC3CCCO3)CC2)c1C (centres undefined) 20.4%
Cn1c(=O)c2c(nc(OCc3cccnc3)n2Cc2ccccc2)n(C)c1=O 30%
C/C(=N/NC(=O)c1ccn(C)n1)c1ccncc1 -3.15%
CC(/C=C/C1(O)C(C)CC(=O)CC1(C)C)OC1OC(CO)C(O)C(O)C1O (centres undefined) -14.8%
Cn1c(CCNS(=O)(=O)c2ccc(F)cc2)nnc1SCc1cccnc1 -8.53%
CCn1nc(C(=O)Nc2ccc(N3CCOCC3)cc2)c2ccccc2c1=O 5.09%
O=C(OCCN1C(=O)c2ccccc2C1=O)[C@@H]1CC(O)CN1S(=O)(=O)c1ccccc1[N+](=O)[O-] (some centres undefined) -5.63%
Fc1cccc(Cc2c(-c3ccc(Cl)cc3)nc3ccc(Cl)cn23)c1 -13.4%
CC1(C)C2CCC1(C)C(OC(=O)c1ccc(O)cc1)C2 (centres undefined) 21.8%
COCCN(CCOC)c1nc(N)c2c(N)nc3c(c2c1C#N)CC(=O)N3Cc1ccc(Cl)cc1 -5.44%
Cc1cccc(-n2ncc3c(=O)[nH]c(SCC(=O)Nc4cc(C)on4)nc32)c1 -22.6%
COc1ccc(C(O)c2nc(-c3ccc4c(c3)OCO4)cs2)cc1 (centres undefined) -17.7%
O=C(COC(=O)c1ccccc1SCC(=O)N1CCCC1)Nc1ccccc1OC(F)F -12.8%
Cc1ccccc1NC(=O)Cn1cc(C(=O)C2CC2)c2ccccc21 8.79%
COc1cc(/C=N/Nc2ccc(C)cc2)cc(Br)c1O 5.6%
N#Cc1ccc(S(=O)(=O)NCC(=O)OCC(=O)NCCc2ccccc2)cc1 1.43%
O=C(NN=Cc1ccc2c(c1)CCC2)c1ccccc1O -68.8%
CCOC(=O)/C(=N\Nc1ccccc1[N+](=O)[O-])c1csc(Nc2ccccc2)n1 -7.96%
N#Cc1c(NC(=O)c2ccc(N3CCOCC3)c([N+](=O)[O-])c2)sc2c1CCCC2 12%
COc1cc(C(=O)OCCCN2CCOCC2)cc(OC)c1OC 8.18%
Cc1cc(C)c(S(=O)(=O)N2CCCC2CNC(=O)c2ccc3c(c2)OCO3)c(C)c1 (centres undefined) 7.24%

inhibition, active:
Cc1cc(-c2n[nH]c(=S)n2/N=C/C(Br)=C/c2ccccc2)n[nH]1 90.7%
Cn1nccc1C(=O)NC1CCCc2c1cnn2-c1ccccc1F (centres undefined) 90.2%
COc1ccc(CCNc2cc(N3CCN(C(=O)c4ccccc4OC)CC3)ccc2[N+](=O)[O-])cc1OC 88.7%
O=C(CCS(=O)(=O)c1ccccc1)Nc1nc2c(s1)CCCC2 84.1%
CCCCNc1nc2c(c(=O)n(C)c(=O)n2C)n1Cc1cccc(OC)c1 86.7%
CN(C)CCNC(=O)c1ccc(Cl)c2cc3ccccc3nc12 94.1%
O=C1/C(=C\c2ccc([N+](=O)[O-])cc2)CS(=O)(=O)C/C1=C/c1ccc([N+](=O)[O-])cc1 96.5%
CC(C)OC(=O)c1ccc(NCc2cc(O)ccc2O)cc1Cl 95.7%
COc1cccc2sc(N(CCCN(C)C)C(=O)CCS(=O)(=O)c3ccccc3)nc12 97.2%
CC1(C)CC(N2CCN(C(c3ccccc3)c3ccccc3)CC2)=CC(=[N+]2CCCCC2)C1 88.3%
Cc1ccc(/C=N/NC(=O)C2=NNC(c3ccccc3)(c3ccccc3)C2)c(O)c1 88.2%
COc1ccc(CNc2ncnc3ccccc23)cc1 86.1%
COc1ccc(OC)c(NC(=O)c2cc(-c3cc(F)ccc3OCC3CCCO3)n[nH]2)c1 (centres undefined) 86.3%
CCCOC(=O)c1[nH]c2c(c1C)C(=O)CC(c1cc(OC)c(OC)c(OC)c1)C2 (centres undefined) 83.2%
COc1cccc(/C=N/Nc2ncc(C(F)(F)F)cc2Cl)c1O 89.9%
CCCCC(=O)NC(c1ccc(OC)c(OC)c1)c1ccc2cccnc2c1O (centres undefined) 87.9%
Cc1ccc(S(=O)(=O)Nc2ccc3ncccc3c2)cc1 86.6%
C=CCOc1nc2c(c(=O)n(C)c(=O)n2C)n1Cc1ccc(Cl)cc1Cl 86.3%
Cc1nc2ccccc2cc1OCc1ccc(F)cc1 85.8%
Cc1ccc(C)c(S(=O)(=O)N2CCN(c3ncnc4sccc34)CC2)c1 86.3%
